Test results: PubChem BioAssay (EPA / NIEHS)
Results filed as inconclusive are left out. Active and inactive are the calls of the source. The calls were made as follows, unless noted: active = hit-call score of the fitted dose curve at least 0.9, where 1 is the maximum; inactive = score below 0.9.

Tests used:
[1] = CCTE_Mundy_HCI_Cortical_Synap_Neur_Matur_NeuriteSpotCountPerNeuron: CCTE's Synaptogenesis and Neurite Maturation Assay in rat cortical cells for Neurite Spot Count per Neuron Count, Mundy Lab (AID 2284215)
Procedure, shortened: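 Rat primary cortical cultures given AraC at DIV 5, dosed from DIV 7 to DIV 12 with media change. Fixed, stained for MAP2, synaptophysin and Hoechst; neurite-associated synaptophysin puncta per neuron quantified by high-content imaging versus DMSO.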

[2] = CCTE_Mundy_HCI_Cortical_Synap_Neur_Matur_SynapseCount: CCTE's Synaptogenesis and Neurite Maturation Assay in rat cortical cells for Synapse Count, Mundy Lab (AID 2284218)
Procedure, shortened: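 Endpoint: synapses/neuron by HCI (synaptophysin puncta on MAP2-labelled neurites, Hoechst nuclei). Rat primary cortical cells, AraC DIV 5, dosed DIV 7, fixed DIV 12; DMSO negative control.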

[3] = CCTE_Mundy_HCI_Cortical_Synap_Neur_Matur_NeuriteCount: CCTE's Synaptogenesis and Neurite Maturation Assay in rat cortical cells for Neurite Count, Mundy Lab (AID 2284222);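 also: exposure from day 7 to day 12 in vitro with readout at day 12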
Procedure, shortened: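 Chemical exposure runs DIV 7–12 in rat cortical cultures, glia suppressed by AraC at DIV 5; measurement is at DIV 12. Imaging-derived neurite counts are fitted against DMSO baseline.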

[4] = CCTE_Mundy_HCI_Cortical_Synap_Neur_Matur_CellBodySpotCount: CCTE's Synaptogenesis and Neurite Maturation Assay in rat cortical cells for Cell Body Spot Count, Mundy Lab (AID 2284223)
Procedure, shortened: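 Primary rat cortical cultures, AraC added at DIV 5; dosed DIV 7 through DIV 12 […]. Fixed, stained for MAP2 and synaptophysin with Hoechst; cell body-associated synaptophysin puncta per neuron counted by high-content imaging, loss vs DMSO.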

[5] = CCTE_Mundy_HCI_hNP1_Pro_ResponderAvgInten: CCTE's Proliferation Assay in human neuroprogenitor cells, Mundy Lab (AID 2284224; active = hit-call score of the fitted dose curve at least 0.9, where 1 is the maximum;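 also: human neural progenitor cells hNP1 derived from WA09 embryonic stem cells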)
Procedure, shortened: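 Human neuroprogenitors (hNP1, WA09 lineage) receive test chemical after 40 to 44 hours of attachment. A four-hour BrdU pulse begins twenty hours later, followed by fixation and high content imaging; signal is referenced to DMSO controls.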

[6] = UKN2_HCS_IMR90_cell_viability: Viability Assessment in the University of Konstanz (UKN) Leist Lab Neural Crest Cell Migration Assay in human induced IMR90 Pluripotent Stem Cells (UKN2) (AID 2284233);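 also: viability of neural crest cells differentiated from IMR90 iPSC measured by calcein-AM fluorescence imaging; cells exposed to compound for 24 h after a 24 h migration phase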
Procedure, shortened: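 cMINC format, iPSC-derived neural crest (IMR90); 24 h migration (EGF/FGF, N2-S), then 24 h toxicant. Calcein-AM/H-33342 stain 30 min; fluorescence intensity by HCS; DMSO-normalised, bidirectional fitting.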

[7] = CCTE_Mundy_HCI_hNP1_Casp3_7: CCTE's Caspase-Glo 3/7 Assay in human neuroprogenitor cells for Apoptosis, Mundy Lab (AID 2284240)
Procedure, shortened: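 Neuroepithelial-lineage stem cells from WA09 embryonic cells were treated with chemicals after 40–44 h of culture. Twenty-four hours later, caspase-3/7 activation was detected luminescently after a 30 min room-temperature reagent step, with DMSO as baseline.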

[8] = CCTE_Mundy_HCI_hNP1_CellTiter: CCTE's Cell Titer-Glo 2 Assay in human neuroprogenitor cells for Viability, Mundy Lab (AID 2284241; active = hit-call score of the fitted dose curve at least 0.9, where 1 is the maximum)
Procedure, shortened: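 Measures ATP content in human neural progenitors derived from WA09 embryonic cells. Read-out at 26.5 hours after dosing, with DMSO serving as the negative control and baseline.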

[9] = IUF_NPC2c_oligodendrocyte_migration_120hr: Leibniz Research Institute for Environmental Medicine (IUF) 120-hour Neural Progenitor Cell Migration Assay for Oligodendrocyte Migration (NPC2c) (AID 2284297);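 also: O4-positive oligodendrocyte migration distance divided by radial glia migration distance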
Procedure, shortened: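 Human fetal neural progenitor spheres (0.3 mm) are plated on poly-D-lysine/laminin in N2 differentiation medium and exposed for 120 h, with half-medium renewal at day 3. Oligodendrocyte (O4+) migration distance comes from ICC imaging, normalised to radial glia migration.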

[10] = IUF_NPC2a_radial_glia_migration_120hr: Leibniz Research Institute for Environmental Medicine (IUF) 120-hour Neural Progenitor Cell Migration Assay for Radial Glia Migration (NPC2a) (AID 2284298)
Procedure, shortened: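 Human fetal-cortex neural progenitor spheres (0.3 mm) plated on poly-D-lysine/laminin in N2 differentiation medium, exposed 120 h at 37C with half-medium renewal at day 3. Radial glia migration distance (um) measured from Hoechst-stained nuclei images; DMSO baseline.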

[11] = IUF_NPC2a_radial_glia_migration_72hr: Leibniz Research Institute for Environmental Medicine (IUF) 72-hour Neural Progenitor Cell Migration Assay for Radial Glia Migration (NPC2a) (AID 2284299)
Procedure, shortened: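 Spheres of human primary neural progenitors migrate on poly-D-lysine/laminin under compound exposure at 37C, 5% CO2. The 72 h radial glia migration distance comes from brightfield images, measured manually.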

[12] = IUF_NPC2b_neuronal_migration_120hr: Leibniz Research Institute for Environmental Medicine (IUF) 120-hour Neural Progenitor Cell Migration Assay for Neuron Migration (NPC2b) (AID 2284300)
Procedure, shortened: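 0.3 mm hNPC spheres on poly-D-lysine/laminin in N2 differentiation medium exposed 120 h, half-medium refresh day 3; 7 concentrations, DMSO max 0.1%. Neuron (TUBB3) distance from sphere core by ICC imaging, normalised to radial glia migration.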

[13] = IUF_NPC3_neuronal_differentiation_120hr: Leibniz Research Institute for Environmental Medicine (IUF) 120-hour Neuronal Differentiation Assay (NPC3) (AID 2284301)
Procedure, shortened: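 Neuronal differentiation of primary human neural progenitors measured by high-content imaging: percent TUBB3+ of Hoechst+ nuclei within migrated area at 120 h, seven-point serial dilution plus solvent control, gain or loss relative to DMSO.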

[14] = IUF_NPC4_neurite_length_120hr: Leibniz Research Institute for Environmental Medicine (IUF) 120-hour Neuronal Morphology Assay for Neurite Length (NPC4) (AID 2284302)
Procedure, shortened: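 Neurons from differentiating human fetal neural progenitor spheres are scored for average neurite length after five days of compound exposure. Fitting uses DMSO as negative control.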

[15] = IUF_NPC5_oligodendrocyte_differentiation_120hr: Leibniz Research Institute for Environmental Medicine (IUF) 120-hour Oligodendrocyte Differentiation Assay (NPC5) (AID 2284304; active = hit-call score of the fitted dose curve at least 0.9, where 1 is the maximum;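 also: primary human fetal neural progenitor spheres plated to migrate and differentiate; share of O4-positive cells among Hoechst nuclei found by CNN image analysis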)
Procedure, shortened: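 Human fetal neural progenitor spheres (0.3 mm) plated on poly-D-lysine/laminin in N2 differentiation medium and exposed for 120 h at 7 concentrations, with half-medium renewal at day 3. O4-positive cells identified by CNN, expressed as percent of Hoechst nuclei.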

[16] = IUF_NPC4_neurite_area_120hr: Leibniz Research Institute for Environmental Medicine (IUF) 120-hour Neuronal Morphology Assay for Neurite Area (NPC4) (AID 2284305; active = hit-call score of the fitted dose curve at least 0.9, where 1 is the maximum)
Procedure, shortened: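 Endpoint at 120 h: automated imaging of TUBB3/Hoechst-stained differentiating human neural progenitor spheres, neurite area per neuron from skeletonization. DMSO solvent control, not above 0.1%, set the baseline; medium was half-replaced on day 3.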

[17] = IUF_NPC2-5_cytotoxicity_72hr: Cytotoxicity Assessment at 72 hours in the Leibniz Research Institute for Environmental Medicine (IUF) Neural Progenitor Cell Migration and Differentiation Assay for Cytotoxicity (NPC2-5) (AID 2284306; active = hit-call score of the fitted dose curve at least 0.9, where 1 is the maximum;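 also: LDH release into supernatant measured by resorufin fluorescence marking membrane damage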)
Procedure, shortened: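 Primary human neural progenitor spheres migrate and differentiate on laminin. Compound is present from the start of differentiation, with DMSO kept at or below 0.1%. At 72 h, supernatant LDH is quantified fluorometrically, with values fitted in the positive direction.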

[18] = IUF_NPC2-5_cytotoxicity_120hr: Cytotoxicity Assessment at 120 hours in the Leibniz Research Institute for Environmental Medicine (IUF) Neural Progenitor Cell Migration and Differentiation Assay (NPC2-5) (AID 2284307; active = hit-call score of the fitted dose curve at least 0.9, where 1 is the maximum)
Procedure, shortened: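 Human fetal (GW 16-19) neural progenitor spheres (0.3 mm) plated on poly-D-lysine/laminin in N2 differentiation medium, exposed 120 h with half-medium renewal at day 3; 7 concentrations plus solvent control, DMSO ≤0.1%. LDH release in supernatant read by resorufin fluorescence.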

[19] = IUF_NPC2-5_cell_number_120hr: Cell Number Assessment at 120 hours in the Leibniz Research Institute for Environmental Medicine (IUF) Neural Progenitor Cell Migration and Differentiation Assay (NPC2-5) (AID 2284308);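 also: count of Hoechst-stained nuclei in migration zone around plated human neural progenitor spheres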
Procedure, shortened: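 Human fetal neural progenitor spheres (0.3 mm) plated on poly-D-lysine/laminin in N2 differentiation medium, exposed five days across 7 concentrations with half-medium refresh at day 3. Hoechst-positive nuclei counted in migration area at 120 h, relative to DMSO.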

[20] = IUF_NPC2-5_viability_120hr: Viability Assessment at 120 hours in the Leibniz Research Institute for Environmental Medicine (IUF) Neural Progenitor Cell Migration and Differentiation Assay (NPC2-5) (AID 2284312)
Procedure, shortened: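 Human fetal (GW 16-19) neural progenitor spheres of 0.3 mm were plated on poly-D-lysine/laminin in N2 differentiation medium and exposed from day 0 for 120 h, with half-medium refresh at day 3. Viability was read as alamar blue resazurin-to-resorufin fluorescence against DMSO.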

[21] = IUF_NPC1_cytotoxicity_72hr: Cytotoxicity Assessment at 72 hours in the Leibniz Research Institute for Environmental Medicine (IUF) Neural Progenitor Cell Proliferation Assay (NPC1) (AID 2284332; active = hit-call score of the fitted dose curve at least 0.9, where 1 is the maximum;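 also: rising LDH signal means more cytotoxicity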)
Procedure, shortened: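 Readout is fluorescence from LDH-dependent resazurin conversion, sampled from culture medium after compound contact lasting 72 h. Each well holds one 0.25-0.35 mm human progenitor sphere kept at 37C, 5% CO2 with EGF and FGF.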

[22] = CCTE_Mundy_HCI_iCellGluta_NOG_NeuronCount: CCTE's Neurite Outgrowth Assay in iCellGluta cells for Neuron Count, Mundy Lab (AID 2284340; active = hit-call score of the fitted dose curve at least 0.9, where 1 is the maximum;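 also: cells fixed about 48 h after compound addition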)
Procedure, shortened: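 Neuron count read by automated high-content imaging of Hoechst 33342 and betaIII-tubulin/Alexa Fluor-488 labelling in human iPSC glutamatergic neurons. Activity fitted relative to DMSO.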

[23] = CCTE_Mundy_HCI_iCellGluta_NOG_NeuriteCount: CCTE's Neurite Outgrowth Assay in iCellGluta cells for Neurite Count, Mundy Lab (AID 2284342; active = hit-call score of the fitted dose curve at least 0.9, where 1 is the maximum;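 also: chemical exposure about 48 hours starting 2 hours after plating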)

Measured: outcome

CCOP(=S)(OCC)SCS(=O)C(C)(C)C (stereo not drawn)
inactive: all assays above
